The supplement of paper PMC12282887
± gives the standard deviation of the averaged measurements.

Assays:
Assay in all cases: promoter activity interaction Z-score (Lux/OD deviation from empty-vector control); higher = stronger promoter induction by the compound
[1] = system: E. coli BW25113 acrABp lux reporter
Summary of the method: (§1)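 E. coli BW25113 (wild type or marA, soxS or rob deletion) carrying low-copy luxCDABE promoter reporters grew in 40 µl LB Lennox in 384-well plates at 37°C. Each compound was tested at four 1:2 dilutions in biological duplicates. OD600 and luminescence were read every 30 min for 12 h. Areas were taken over 0–8 h (wild type) or 1–9 h (mutants), and wells below 10% of median growth area were removed. The score is the Z-transformed residual of growth-normalised luminescence fitted against the empty-vector control.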

[2] = system: E. coli BW25113 marRABp lux reporter
Summary of the method: as §1

[3] = system: E. coli BW25113 micFp lux reporter
Summary of the method: as §1

[4] = system: E. coli BW25113 ompFp lux reporter
Summary of the method: as §1

[5] = system: E. coli BW25113 robp lux reporter
Summary of the method: as §1

[6] = system: E. coli BW25113 soxSp lux reporter
Summary of the method: as §1

[7] = system: E. coli BW25113 tolCp lux reporter
Summary of the method: as §1

[8] = 0.11 µg/ml, genetic background: wild type
[9] = 0.11 µg/ml, genetic background: ΔmarA
[10] = 0.11 µg/ml, genetic background: Δrob
[11] = 0.11 µg/ml, genetic background: ΔsoxS
[12] = 0.21 µg/ml, genetic background: wild type
[13] = 0.21 µg/ml, genetic background: ΔmarA
[14] = 0.21 µg/ml, genetic background: Δrob
[15] = 0.21 µg/ml, genetic background: ΔsoxS
[16] = 0.43 µg/ml, genetic background: wild type
[17] = 0.43 µg/ml, genetic background: ΔmarA
[18] = 0.43 µg/ml, genetic background: Δrob
[19] = 0.43 µg/ml, genetic background: ΔsoxS
[20] = 0.86 µg/ml, genetic background: wild type
[21] = 0.86 µg/ml, genetic background: ΔmarA
[22] = 0.86 µg/ml, genetic background: Δrob
[23] = 0.86 µg/ml, genetic background: ΔsoxS

## Cc1ncc([N+](=O)[O-])n1CCO [Metronidazole]
[1]; [8]
  promoter activity interaction Z-score: 0.0148 ± 0.051
[1]; [9]
  promoter activity interaction Z-score: 0.993 ± 0.18
[1]; [10]
  promoter activity interaction Z-score: 0.102 ± 0.12
[1]; [11]
  promoter activity interaction Z-score: 0.194 ± 0.31
[1]; [12]
  promoter activity interaction Z-score: -0.197 ± 0.0096
[1]; [13]
  promoter activity interaction Z-score: -0.0386 ± 0.09
[1]; [14]
  promoter activity interaction Z-score: 0.0596 ± 0.14
[1]; [15]
  promoter activity interaction Z-score: 0.187 ± 0.31
[1]; [16]
  promoter activity interaction Z-score: -0.222 ± 0.18
[1]; [17]
  promoter activity interaction Z-score: 0.706 ± 0.8
[1]; [18]
  promoter activity interaction Z-score: -0.0336 ± 0.17
[1]; [19]
  promoter activity interaction Z-score: 0.0816 ± 0.12
[1]; [20]
  promoter activity interaction Z-score: 0.191 ± 0.025
[1]; [21]
  promoter activity interaction Z-score: 0.645 ± 0.49
[1]; [22]
  promoter activity interaction Z-score: 0.143 ± 0.34
[1]; [23]
  promoter activity interaction Z-score: -0.0136 ± 0.22
[2]; [8]
  promoter activity interaction Z-score: 0.18 ± 0.22
[2]; [9]
  promoter activity interaction Z-score: -0.0383 ± 0.16
[2]; [10]
  promoter activity interaction Z-score: -0.0923 ± 0.23
[2]; [11]
  promoter activity interaction Z-score: -0.209 ± 0.08
[2]; [12]
  promoter activity interaction Z-score: 0.0869 ± 0.33
[2]; [13]
  promoter activity interaction Z-score: -0.213 ± 0.16
[2]; [14]
  promoter activity interaction Z-score: 0.0389 ± 0.047
[2]; [15]
  promoter activity interaction Z-score: 0.0145 ± 0.012
[2]; [16]
  promoter activity interaction Z-score: -0.113 ± 0.25
[2]; [17]
  promoter activity interaction Z-score: 0.07 ± 0.011
[2]; [18]
  promoter activity interaction Z-score: 0.119 ± 0.23
[2]; [19]
  promoter activity interaction Z-score: -0.0739 ± 0.18
[2]; [20]
  promoter activity interaction Z-score: 0.0285 ± 0.35
[2]; [21]
  promoter activity interaction Z-score: 0.0853 ± 0.054
[2]; [22]
  promoter activity interaction Z-score: 0.0343 ± 0.03
[2]; [23]
  promoter activity interaction Z-score: -0.0303 ± 0.042
[3]; [8]
  promoter activity interaction Z-score: -0.0559 ± 0.11
[3]; [9]
  promoter activity interaction Z-score: -0.0152 ± 0.0074
[3]; [10]
  promoter activity interaction Z-score: 0.0206 ± 0.0032
[3]; [11]
  promoter activity interaction Z-score: -0.264 ± 0.11
[3]; [12]
  promoter activity interaction Z-score: -0.327 ± 0.068
[3]; [13]
  promoter activity interaction Z-score: -0.09496 ± 0.00031
[3]; [14]
  promoter activity interaction Z-score: -0.0735 ± 0.081
[3]; [15]
  promoter activity interaction Z-score: -0.0751 ± 0.037
[3]; [16]
  promoter activity interaction Z-score: -0.152 ± 0.26
[3]; [17]
  promoter activity interaction Z-score: -0.0333 ± 0.092
[3]; [18]
  promoter activity interaction Z-score: -0.000559 ± 0.02
[3]; [19]
  promoter activity interaction Z-score: -0.18 ± 0.06
[3]; [20]
  promoter activity interaction Z-score: -0.0833 ± 0.079
[3]; [21]
  promoter activity interaction Z-score: 0.00541 ± 0.1
[3]; [22]
  promoter activity interaction Z-score: -0.0861 ± 0.014
[3]; [23]
  promoter activity interaction Z-score: -0.189 ± 0.084
[4]; [8]
  promoter activity interaction Z-score: 0.217 ± 0.3
[4]; [9]
  promoter activity interaction Z-score: 0.187 ± 0.0061
[4]; [10]
  promoter activity interaction Z-score: -0.155 ± 0.074
[4]; [11]
  promoter activity interaction Z-score: -0.0733 ± 0.12
[4]; [12]
  promoter activity interaction Z-score: -0.138 ± 0.22
[4]; [13]
  promoter activity interaction Z-score: -0.0604 ± 0.18
[4]; [14]
  promoter activity interaction Z-score: 0.261 ± 0.17
[4]; [15]
  promoter activity interaction Z-score: 0.2636 ± 0.0018
[4]; [16]
  promoter activity interaction Z-score: -0.0385 ± 0.54
[4]; [17]
  promoter activity interaction Z-score: 0.144 ± 0.29
[4]; [18]
  promoter activity interaction Z-score: 0.609 ± 0.017
[4]; [19]
  promoter activity interaction Z-score: 0.11 ± 0.042
[4]; [20]
  promoter activity interaction Z-score: 0.547 ± 0.5
[4]; [21]
  promoter activity interaction Z-score: 1.12 ± 0.3
[4]; [22]
  promoter activity interaction Z-score: 0.862 ± 0.19
[4]; [23]
  promoter activity interaction Z-score: 0.815 ± 0.34
[5]; [8]
  promoter activity interaction Z-score: 0.061 ± 0.23
[5]; [9]
  promoter activity interaction Z-score: 0.425 ± 0.28
[5]; [10]
  promoter activity interaction Z-score: 0.355 ± 0.21
[5]; [11]
  promoter activity interaction Z-score: -0.235 ± 0.13
[5]; [12]
  promoter activity interaction Z-score: 0.165 ± 0.35
[5]; [13]
  promoter activity interaction Z-score: -0.111 ± 0.75
[5]; [14]
  promoter activity interaction Z-score: 0.8 ± 0.29
[5]; [15]
  promoter activity interaction Z-score: 0.979 ± 1.1
[5]; [16]
  promoter activity interaction Z-score: 0.177 ± 0.99
[5]; [17]
  promoter activity interaction Z-score: 0.7 ± 0.077
[5]; [18]
  promoter activity interaction Z-score: 0.452 ± 0.054
[5]; [19]
  promoter activity interaction Z-score: -0.0713 ± 0.41
[5]; [20]
  promoter activity interaction Z-score: 0.378 ± 0.83
[5]; [21]
  promoter activity interaction Z-score: 0.776 ± 0.22
[5]; [22]
  promoter activity interaction Z-score: 0.36 ± 0.24
[5]; [23]
  promoter activity interaction Z-score: 0.489 ± 0.32
[6]; [8]
  promoter activity interaction Z-score: 0.0487 ± 0.14
[6]; [9]
  promoter activity interaction Z-score: 0.0513 ± 0.066
[6]; [10]
  promoter activity interaction Z-score: -0.047 ± 0.051
[6]; [11]
  promoter activity interaction Z-score: -0.0356 ± 0.017
[6]; [12]
  promoter activity interaction Z-score: -0.0569 ± 0.11
[6]; [13]
  promoter activity interaction Z-score: -0.088 ± 0.048
[6]; [14]
  promoter activity interaction Z-score: 0.106 ± 0.0032
[6]; [15]
  promoter activity interaction Z-score: 0.0415 ± 0.21
[6]; [16]
  promoter activity interaction Z-score: 0.0827 ± 0.065
[6]; [17]
  promoter activity interaction Z-score: -0.0818 ± 0.06
[6]; [18]
  promoter activity interaction Z-score: 0.0852 ± 0.18
[6]; [19]
  promoter activity interaction Z-score: 0.0431 ± 0.011
[6]; [20]
  promoter activity interaction Z-score: 0.036 ± 0.026
[6]; [21]
  promoter activity interaction Z-score: -0.085 ± 0.049
[6]; [22]
  promoter activity interaction Z-score: -0.132 ± 0.058
[6]; [23]
  promoter activity interaction Z-score: 0.0974 ± 0.06
[7]; [8]
  promoter activity interaction Z-score: -0.237 ± 0.51
[7]; [9]
  promoter activity interaction Z-score: 0.544 ± 0.53
[7]; [10]
  promoter activity interaction Z-score: -0.201 ± 0.23
[7]; [11]
  promoter activity interaction Z-score: 0.183 ± 0.079
[7]; [12]
  promoter activity interaction Z-score: -0.938 ± 0.4
[7]; [13]
  promoter activity interaction Z-score: -0.0891 ± 0.26
[7]; [14]
  promoter activity interaction Z-score: 0.158 ± 0.57
[7]; [15]
  promoter activity interaction Z-score: -0.129 ± 0.43
[7]; [16]
  promoter activity interaction Z-score: -0.953 ± 0.17
[7]; [17]
  promoter activity interaction Z-score: 0.401 ± 1.3
[7]; [18]
  promoter activity interaction Z-score: -0.12 ± 0.26
[7]; [19]
  promoter activity interaction Z-score: -0.386 ± 0.015
[7]; [20]
  promoter activity interaction Z-score: 0.119 ± 0.47
[7]; [21]
  promoter activity interaction Z-score: 0.316 ± 0.49
[7]; [22]
  promoter activity interaction Z-score: -0.271 ± 1.3
[7]; [23]
  promoter activity interaction Z-score: 0.345 ± 0.71
